Measured values published in PubChem BioAssay AID2284345 (EPA ToxCast).
Inconclusive results are not listed. The source made the active and inactive calls. The calls were made as follows: active = hit-call score of the fitted dose curve at least 0.9, where 1 is the maximum; inconclusive = response in the unintended direction; inactive = score below 0.9.

Tested on: zebrafish Glucocorticoid Receptor (GR), gene 553740
Experiment: ATG_zfGR_EcoTox2: Attagene TRANS-FACTORIAL EcoTox-2 HepG2 Assay for zebrafish Glucocorticoid Receptor (GR)
Experimental: ATG_EcoTox2 is a cell-based, multiplexed assay created by modifying the existing Attagene TRANS-FACTORIAL system to include a panel of nuclear receptors from some or all the following species: human (Homo sapiens), african clawed frog (Xenopus laevis), rainbow trout (Oncorhynchus mykiss), japanese medaka (Oryzias latipes), and zebrafish (Danio rerio). The ECOTOX2-FACTORIAL format uses HepG2, a human liver cell line, with measurements taken at 24 hours after chemical dosing in a 24-well plate. ATG_zfGR_EcoTox2 is one of 29 assay components calculated in the ATG_EcoTox2 assay. It is designed to make measurements of mRNA induction, a form of inducible reporter, as detected with fluorescence intensity signals by Reverse transcription polymerase chain reaction (RT-PCR) and Capillary electrophoresis technology.The assay endpoint ATG_zfGR_EcoTox2 was analyzed in the positive analysis fitting direction relative to DMSO as the negative control and baseline of activity. Using a type of inducible reporter, measures of mRNA for gain-of-signal activity can be used to understand the reporter gene at the transcription factor-level as they relate to the gene for glucocorticoid receptor. Furthermore, this assay endpoint can be referred to as a primary readout, because this assay has produced multiple assay endpoints where this one serves a reporter gene function. […]

Compound | outcome
O=P(Oc1ccccc1)(Oc1ccccc1)Oc1ccccc1 | inactive
O=S(=O)(O)C(F)(F)C(F)(F)C(F)(F)C(F)(F)C(F)(F)C(F)(F)F | inactive
